From PubChem BioAssay (NCATS)
Inconclusive results are not listed. Active and inactive are the calls of the source. Unless noted, calls follow the shape of the dose curve; as a rule, active = well fitted curve in the direction sought with a large enough effect; inconclusive = small, poorly fitted or top-dose-only effect, or another doubt; inactive = no such curve, though single readings can be large; an effect the other way counts as inactive or inconclusive.

How the values were obtained:
[1] = qHTS for differential inhibitors of proliferation of Plasmodium falciparum line GB4 (AID 1816); details: Potency: Plasmodium falciparum GB4 proliferation inhibition;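 also: parasite growth measured after 72 h incubation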; also: potency is read from the fitted curve at half-maximal effect
[2] = qHTS for differential inhibitors of proliferation of Plasmodium falciparum line 3D7 (AID 1876); also: potency is read from the fitted curve at half-maximal effect
[3] = qHTS for differential inhibitors of proliferation of Plasmodium falciparum line D10 (AID 1877);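 also: parasites grown with compound for 72 h before DNA staining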; also: potency is read from the fitted curve at half-maximal effect
[4] = qHTS for differential inhibitors of proliferation of Plasmodium falciparum line Dd2 (AID 1882); details: Potency: Plasmodium falciparum Dd2 proliferation inhibition; also: nearly all actives have a fitted effect of over 65% in size; also: potency is read from the fitted curve at half-maximal effect
Procedure, shortened: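 RBC culture, 0.3% parasitemia / 2.5% Hct final; cpd added by pin tool in DMSO; 72 h, 37 C, 5% CO2; lysis buffer + SYBR Green I, o/n RT dark; FI 485/535; norm. to artemisinin 0.29 uM and DMSO.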

[5] = qHTS for differential inhibitors of proliferation of Plasmodium falciparum line W2 (AID 1883); details: Potency: Plasmodium falciparum W2 proliferation inhibition;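 also: parasites grown with compound for 72 h before lysis and staining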; also: potency is read from the fitted curve at half-maximal effect
[6] = qHTS for differential inhibitors of proliferation of Plasmodium falciparum line HB3 (AID 1886); details: Potency: Plasmodium falciparum HB3 proliferation inhibition;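 also: parasites grown with compound for 72 h before SYBR Green readout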; also: potency is read from the fitted curve at half-maximal effect
[7] = target: Ferritin light chain (Equus caballus) (UniProt P02791); experiment: qHTS Validation Assay for Identification of Novel General Anesthetics (AID 2323); also: series mostly up to about 77 µM
Ferritin light chain (Equus caballus), sequence (P02791 2-175 limits assumed): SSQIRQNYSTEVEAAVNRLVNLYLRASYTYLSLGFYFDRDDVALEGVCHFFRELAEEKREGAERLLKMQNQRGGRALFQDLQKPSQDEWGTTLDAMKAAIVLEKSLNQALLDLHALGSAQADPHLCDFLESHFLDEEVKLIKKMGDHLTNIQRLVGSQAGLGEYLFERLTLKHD
Procedure, shortened: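 Competitive displacement of profluorescent 1-aminoanthracene (1-AMA, 50% saturated solution in PBS) from 10 uM horse-spleen apoferritin. Compounds incubated 10 min at room temperature; fluorescence read at 380 nm excitation/535 nm emission, normalized to free 1-AMA and complex, fitted with four-parameter Hill equation.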

[8] = target: ATP-dependent DNA helicase Q1 (Homo sapiens) (UniProt P46063); experiment: qHTS Validation Assay for Inhibitors of RecQ-Like Dna Helicase 1 (RECQ1) (AID 2353)
ATP-dependent DNA helicase Q1 (Homo sapiens), sequence (P46063 whole entry, looked up): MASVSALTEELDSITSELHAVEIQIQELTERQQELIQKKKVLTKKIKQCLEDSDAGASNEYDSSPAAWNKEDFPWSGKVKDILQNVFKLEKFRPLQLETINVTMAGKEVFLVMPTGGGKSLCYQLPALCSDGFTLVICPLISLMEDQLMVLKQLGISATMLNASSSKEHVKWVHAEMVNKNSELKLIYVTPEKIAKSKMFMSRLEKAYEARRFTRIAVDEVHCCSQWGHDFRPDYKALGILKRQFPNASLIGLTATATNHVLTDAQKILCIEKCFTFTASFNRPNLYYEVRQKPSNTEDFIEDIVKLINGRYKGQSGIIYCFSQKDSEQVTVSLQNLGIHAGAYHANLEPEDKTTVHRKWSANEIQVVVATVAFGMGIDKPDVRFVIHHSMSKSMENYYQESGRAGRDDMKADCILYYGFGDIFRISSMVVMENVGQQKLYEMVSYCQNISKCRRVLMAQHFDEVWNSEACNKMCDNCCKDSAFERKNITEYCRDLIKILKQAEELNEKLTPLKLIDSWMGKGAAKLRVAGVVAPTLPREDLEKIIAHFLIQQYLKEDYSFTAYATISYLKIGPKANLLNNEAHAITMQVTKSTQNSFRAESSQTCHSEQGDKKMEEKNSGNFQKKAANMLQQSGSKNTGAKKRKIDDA
Procedure, shortened: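 RECQ1T1 50 nM; forked duplex (20 bp + 30-nt ss tails) 200 nM, ATP 2 mM final; pH 8.0, 2 mM MgCl2, 2.5 ug/ml poly(dI-dC); 15 min compound preincubation; discontinuous kinetic read over 2 h at RT.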

[9] = Cytometric Cell-Based qHTS for Inhibitors of the mTORC1 Signaling Pathway in MEF (Tsc2-/-, p53-/-) Cells (AID 2660);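 also: Tsc2 and p53 null MEFs carrying empty vector with compound for 24 h; percent of cells above a phospho-rpS6 to PI ratio cutoff in each well; series mostly up to about 38 µM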
Procedure, shortened: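 Cells are plated, treated with compound for 24 hrs at 37 degree Celsius, then fixed, blocked and immunostained for phospho-rpS6 Ser235/236. Propidium iodide counterstain follows. Per-well % positive cells is derived from the PI-normalized phospho-S6 signal.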

[10] = High Content Imaging Cell-Based qHTS for Inhibitors of the mTORC1 Signaling Pathway in MEF (Tsc2-/-, p53-/-) Cells (AID 2666);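 also: percent of cells scored positive for phospho-rpS6 Ser235/236 immunostaining by imaging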; also: potency is read from the fitted curve at half-maximal effect
Procedure, shortened: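 Tsc2-/-, p53-/- MEFs (empty-vector stable) grown in DMEM + 10% FBS were exposed to compounds for 24 hrs at 37 degree Celsius, fixed, and stained with Alexa-488 anti-phospho-rpS6 Ser235/236 plus Hoechst. Imaging gave the percentage of positive cells per well.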

[11] = Cytometry Cell-Based qHTS for Inhibitors of the mTORC1 Signaling Pathway in MEF cells (AID 2668); also: potency is read from the fitted curve at half-maximal effect
Procedure, shortened: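 WT MEFs (Tsc2-/-, p53-/- stably re-expressing WT Tsc2) in DMEM + 10% FBS received compounds 24 hrs after plating, for 24 hrs at 37 degree Celsius. Fixed cells stained with Alexa-488 anti-phospho-rpS6 Ser235/236 and propidium iodide; laser-scanning cytometry read-out.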

[12] = target: DNA polymerase III PolC-type (Bacillus subtilis (strain 168)) (UniProt P13267); experiment: qHTS Validation Assay for the Inhibitors of DNA Replication in Gram-Positive Bacteria (AID 485295);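 also: PicoGreen fluorescence of double-stranded DNA made on primed circular M13 template; series mostly up to about 57 µM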
Procedure, shortened: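 Reconstituted B. subtilis holoenzyme (Pol III, beta clamp, SSB, primase) was preincubated with compound at room temperature, then given single-stranded circular M13Gori plus dNTPs and NTPs. EDTA-containing PicoGreen stopped the reaction, and dsDNA product was read by fluorescence.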

[13] = target: Tumor susceptibility gene 101 protein (Homo sapiens) (UniProt Q99816); experiment: qHTS Validation Assay for Iinhibitors of HIV-1 Budding by Blocking the Interaction of PTAP/TSG101 (AID 485342; calls by dose curve)
Tumor susceptibility gene 101 protein (Homo sapiens), sequence (Q99816 whole entry, looked up, the tested form may be a part): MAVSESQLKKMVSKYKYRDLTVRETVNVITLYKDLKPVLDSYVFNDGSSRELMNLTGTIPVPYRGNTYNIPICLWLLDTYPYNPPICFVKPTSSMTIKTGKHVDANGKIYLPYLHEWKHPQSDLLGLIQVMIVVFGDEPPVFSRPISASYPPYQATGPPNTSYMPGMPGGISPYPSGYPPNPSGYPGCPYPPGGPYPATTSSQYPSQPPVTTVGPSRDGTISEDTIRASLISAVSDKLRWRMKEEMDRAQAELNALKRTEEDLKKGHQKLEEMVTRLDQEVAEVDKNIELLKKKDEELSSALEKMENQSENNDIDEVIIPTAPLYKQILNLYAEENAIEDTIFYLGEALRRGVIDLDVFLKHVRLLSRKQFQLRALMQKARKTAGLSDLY
Procedure, shortened: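 Tsg101 binding domain (10 uM final) in pH 7.5 HEPES/NaCl/Tween 20/EDTA/TCEP buffer was mixed with pin-transferred compounds, then FITC-labeled PTAP peptide (50 nM final) was added; after 20 min at r.t., fluorescence polarization was read.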

[14] = qHTS Validation Assay to Find Inhibitors of Chronic Active B-Cell Receptor Signaling (AID 485345; active = well fitted curve in the direction sought with a large enough effect in the main read-out, with a control signal flat, not every such curve was filed as active)
Procedure, shortened: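 Read-out: ratio of filter-corrected green (IkappaBalpha fusion) to red (native) luciferase signal in doxycycline-induced TMD8 cells after 4 h at 37C. Titration spanned 46 uM–3 nM; Data were normalised to basal cells and 10 uM MG-132 wells.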

[15] = target: Beta-2 adrenergic receptor (Homo sapiens) (UniProt P07550); experiment: qHTS validation assay of beta-arrestin-biased ligands of beta2-adrenergic receptor (AID 485366)
Beta-2 adrenergic receptor (Homo sapiens), sequence (P07550 whole entry, looked up): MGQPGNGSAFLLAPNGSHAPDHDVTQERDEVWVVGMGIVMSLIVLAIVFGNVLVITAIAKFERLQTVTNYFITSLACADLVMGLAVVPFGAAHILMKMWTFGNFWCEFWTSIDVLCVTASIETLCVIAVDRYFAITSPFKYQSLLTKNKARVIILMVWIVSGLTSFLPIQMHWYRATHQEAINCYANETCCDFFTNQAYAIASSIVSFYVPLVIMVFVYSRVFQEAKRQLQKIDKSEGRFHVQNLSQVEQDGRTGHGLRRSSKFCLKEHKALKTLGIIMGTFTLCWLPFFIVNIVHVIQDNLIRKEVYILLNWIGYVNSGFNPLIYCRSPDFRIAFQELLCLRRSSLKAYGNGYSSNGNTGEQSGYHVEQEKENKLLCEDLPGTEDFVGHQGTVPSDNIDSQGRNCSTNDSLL
Procedure, shortened: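 Compound series up to 46 microM applied to beta2-AR/beta-arrestin Tango cells, 18 hr, 37 degrees C, 5% CO2. Read-out: tTA-driven luciferase luminescence, converted to %Activity; concentration-response curves assigned curve classes.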

[16] = target: ATP-dependent 6-phosphofructokinase (Trypanosoma brucei brucei) (UniProt O15648); experiment: qHTS Validation Assay to Find Inhibitors of T. brucei phosphofructokinase (AID 485368); details: outcome: dose series up to 57.5 µM
ATP-dependent 6-phosphofructokinase (Trypanosoma brucei brucei), sequence (O15648 whole entry, looked up): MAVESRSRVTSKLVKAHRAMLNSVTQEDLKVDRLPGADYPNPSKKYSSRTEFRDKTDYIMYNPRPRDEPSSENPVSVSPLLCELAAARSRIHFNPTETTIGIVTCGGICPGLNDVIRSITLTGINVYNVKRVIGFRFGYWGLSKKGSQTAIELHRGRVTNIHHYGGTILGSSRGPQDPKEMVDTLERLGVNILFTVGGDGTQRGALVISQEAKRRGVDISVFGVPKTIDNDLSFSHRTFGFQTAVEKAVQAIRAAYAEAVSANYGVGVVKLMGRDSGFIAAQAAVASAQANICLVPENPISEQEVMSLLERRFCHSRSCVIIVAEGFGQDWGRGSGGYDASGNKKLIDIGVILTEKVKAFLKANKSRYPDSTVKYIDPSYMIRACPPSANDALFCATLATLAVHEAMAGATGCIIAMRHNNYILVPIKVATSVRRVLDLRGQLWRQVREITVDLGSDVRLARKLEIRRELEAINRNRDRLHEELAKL
Procedure, shortened: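 qHTS format, up to 57 uM. PFK 1.25 nM; F6P 0.5 mM; ATP 0.1 mM; 5 mM MgCl2, 0.01% Tween20, 0.1% BSA; 0.1 M TEA pH 8.0; 45 min RT; ADP-Glo readout; no-enzyme control = full inhibition.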

[17] = target: Ubiquitin carboxyl-terminal hydrolase 2 (Homo sapiens) (UniProt O75604); experiment: qHTS Validation Assay for Inhibitors of Ubiquitin-specific Protease USP2a Using CHOP2 as the Reporter (AID 463106)
Ubiquitin carboxyl-terminal hydrolase 2 (Homo sapiens), sequence (O75604 whole entry, looked up): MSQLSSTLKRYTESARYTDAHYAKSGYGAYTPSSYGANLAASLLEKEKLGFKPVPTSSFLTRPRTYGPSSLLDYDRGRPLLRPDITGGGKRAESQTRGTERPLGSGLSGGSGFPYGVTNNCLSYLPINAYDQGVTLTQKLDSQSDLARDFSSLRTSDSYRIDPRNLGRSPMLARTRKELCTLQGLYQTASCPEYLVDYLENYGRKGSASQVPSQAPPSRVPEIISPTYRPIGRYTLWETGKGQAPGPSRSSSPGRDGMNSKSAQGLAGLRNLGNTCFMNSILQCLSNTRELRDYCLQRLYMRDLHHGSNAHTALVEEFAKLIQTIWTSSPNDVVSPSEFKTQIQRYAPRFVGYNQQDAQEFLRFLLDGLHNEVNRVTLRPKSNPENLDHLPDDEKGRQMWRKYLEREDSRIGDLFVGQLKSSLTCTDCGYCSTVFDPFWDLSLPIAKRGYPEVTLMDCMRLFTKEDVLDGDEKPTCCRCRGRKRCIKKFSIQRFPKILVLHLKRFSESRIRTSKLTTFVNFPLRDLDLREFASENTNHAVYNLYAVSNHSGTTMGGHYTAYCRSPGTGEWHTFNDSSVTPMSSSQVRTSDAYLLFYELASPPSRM
Procedure, shortened: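 Readout was coupled fluorescence (Ex 485/Em 531 nm), read 60 min after adding 25 nM final Ub-CHOP2 and 25 nM reporter substrate. Beforehand, 10 nM final USP2 core had 30 min at RT with compound in pH 8.0 buffer. Curves were fitted after normalization to NEM and flagged for artifacts using time-zero reads.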

[18] = target: RecQ-like DNA helicase BLM (Homo sapiens) (UniProt P54132); experiment: qHTS Validation Assay for Inhibitors of Bloom's syndrome helicase (BLM) (AID 2364); also: potency is read from the fitted curve at half-maximal effect
RecQ-like DNA helicase BLM (Homo sapiens), sequence (P54132 whole entry, looked up): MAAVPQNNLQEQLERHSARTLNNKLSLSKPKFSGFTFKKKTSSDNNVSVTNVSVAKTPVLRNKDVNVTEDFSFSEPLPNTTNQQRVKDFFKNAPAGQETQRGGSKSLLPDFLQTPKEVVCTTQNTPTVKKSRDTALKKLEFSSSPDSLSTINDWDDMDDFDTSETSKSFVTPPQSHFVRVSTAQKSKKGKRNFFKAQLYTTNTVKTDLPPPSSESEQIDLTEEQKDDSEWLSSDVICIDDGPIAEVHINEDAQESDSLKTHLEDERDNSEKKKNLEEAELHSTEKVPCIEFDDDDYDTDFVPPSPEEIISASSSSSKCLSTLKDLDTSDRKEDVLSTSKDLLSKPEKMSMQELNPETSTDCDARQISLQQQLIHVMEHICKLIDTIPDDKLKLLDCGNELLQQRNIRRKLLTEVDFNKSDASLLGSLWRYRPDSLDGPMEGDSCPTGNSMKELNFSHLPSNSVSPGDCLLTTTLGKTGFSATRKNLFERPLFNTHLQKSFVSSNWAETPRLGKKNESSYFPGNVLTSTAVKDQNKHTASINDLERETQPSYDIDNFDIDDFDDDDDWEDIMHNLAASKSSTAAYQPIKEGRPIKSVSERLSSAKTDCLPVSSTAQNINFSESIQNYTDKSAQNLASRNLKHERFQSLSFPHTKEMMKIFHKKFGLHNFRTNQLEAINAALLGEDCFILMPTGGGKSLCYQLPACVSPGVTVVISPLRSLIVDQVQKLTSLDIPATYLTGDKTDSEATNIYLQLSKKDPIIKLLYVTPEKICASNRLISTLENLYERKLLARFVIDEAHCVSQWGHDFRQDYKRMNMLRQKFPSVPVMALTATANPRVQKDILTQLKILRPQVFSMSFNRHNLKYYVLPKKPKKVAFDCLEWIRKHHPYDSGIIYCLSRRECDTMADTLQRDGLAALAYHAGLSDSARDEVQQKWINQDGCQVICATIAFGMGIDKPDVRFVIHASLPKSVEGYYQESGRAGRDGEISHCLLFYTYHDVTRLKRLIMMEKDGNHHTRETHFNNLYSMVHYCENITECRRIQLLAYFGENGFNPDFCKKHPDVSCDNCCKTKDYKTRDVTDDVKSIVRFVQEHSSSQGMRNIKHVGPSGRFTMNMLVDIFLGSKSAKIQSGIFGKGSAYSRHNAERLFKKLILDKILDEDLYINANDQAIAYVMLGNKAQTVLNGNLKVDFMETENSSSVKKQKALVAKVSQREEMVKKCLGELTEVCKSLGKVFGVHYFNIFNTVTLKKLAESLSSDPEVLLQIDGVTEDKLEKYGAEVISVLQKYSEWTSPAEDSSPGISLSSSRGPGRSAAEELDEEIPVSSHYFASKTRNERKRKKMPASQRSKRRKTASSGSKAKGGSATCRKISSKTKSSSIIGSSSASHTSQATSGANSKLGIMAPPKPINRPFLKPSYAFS
Procedure, shortened: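 Forked 20-bp duplex substrate (200 nM, TAMRA/BHQ-2) plus 2 mM ATP added after 15 min compound preincubation with 50 nM enzyme, pH 8.0, poly(dI-dC) 2.5 ug/ml. Strand separation followed by fluorescence (525/598 nm) over 2 h, normalized to enzyme-free and DMSO controls.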

[19] = qHTS Assay for Identification of Small Molecule Inducers of Hypoxia Response (AID 2120; active = well fitted curve in the direction sought with a large enough effect in the signal ratio, with a control signal flat, not every such curve was filed as active; the % refers to the signal ratio)
Procedure, shortened: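 Read-out: CCF4 FRET emission ratio 460nm/530nm (excitation 405nm), converted to %Activity, with AC50 fitted across a compound titration. ME-180 cells carried an HRE-driven beta-lactamase reporter; compound exposure 17 h, 37 degrees C.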

[20] = qHTS Assay for Modulators of Human Peripheral Myelin Protein 22 (PMP22) Expression/Activity (AID 1967; active = well fitted curve in the direction sought with a large enough effect in the signal ratio; the % refers to the signal ratio)
Procedure, shortened: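 MSC80 mouse Schwann cells stably carrying Pmp22 promoter–green click beetle luciferase plus EF-alpha–red luciferase control were dosed for 24h at 37 °C. Dual-colour luminescence was filter-overlap corrected; %Activity came from green/red ratio versus untreated cells.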

Measured: Potency

CCN(CC)CCNC(=O)c1ccc(N)cc1
inactive: [1] | [2] | [3] | [4] | [5] | [6] | [7] | [8] | [9] | [10] | [11] | [12] | [13] | [14] | [15] | [16]

O=C(NCCN1CCOCC1)c1ccc(Cl)cc1
inactive: [9] | [10] | [11] | [17] | [12] | [13] | [14] | [15] | [16]

NCCS
inactive: [1] | [2] | [3] | [4] | [5] | [6] | [7] | [8] | [9] | [10] | [11] | [17] | [12] | [13] | [14] | [15] | [16]

NC(N)=Nc1nc(CSCC/C(N)=N/S(N)(=O)=O)cs1
inactive: [1] | [2] | [3] | [4] | [5] | [6] | [7] | [8] | [9] | [10] | [11] | [17] | [12] | [13] | [14] | [15]

COc1cccc(-c2cc(=O)c3ccccc3o2)c1N
active: [5] 12.6 µM
inactive: [4] | [7] | [8] | [9] | [10] | [11] | [17] | [12] | [13] | [14] | [15]

CC(C)(C)c1ccc(C(O)CCCN2CCC(C(O)(c3ccccc3)c3ccccc3)CC2)cc1 (stereo not given)
inactive: [8] | [17] | [12] | [13] | [14] | [15] | [16]
active: [10] 18.5 µM | [11] 7.36 µM

CC/C(=C(\c1ccccc1)c1ccc(OCCN(C)C)cc1)c1ccccc1
active: [1] 12.6 µM | [2] 11.2 µM | [3] 11.2 µM | [4] 11.2 µM | [5] 7.94 µM | [6] 11.2 µM
inactive: [7] | [8] | [17] | [13] | [16]

CC(=O)CCCCn1c(=O)c2c(ncn2C)n(C)c1=O
inactive: [1] | [2] | [3] | [4] | [5] | [6] | [7] | [8] | [18] | [9] | [10] | [11] | [17] | [12] | [13] | [14] | [15] | [16]

Clc1ccc(C(c2ccc(Cl)cc2)n2cc[n+](CC(OCc3ccc(Cl)cc3Cl)c3ccc(Cl)cc3Cl)c2)cc1 (stereo not given)
inactive: [10] | [12] | [13] | [14] | [15]

O=C(O)c1cc(O)c2c(c1)C(=O)c1cccc(O)c1C2=O
inactive: [19]

O=C(O)Cc1cccc2ccccc12
inactive: [19]

COc1ccccc1N1CCN(CCCNc2cc(=O)n(C)c(=O)n2C)CC1
active: [2] 10 µM | [5] 10 µM
inactive: [4] | [7] | [8] | [9] | [10] | [11] | [17] | [12] | [13] | [14] | [15]

CC(C)NCC(O)COc1cccc2[nH]ccc12 (stereo not given)
inactive: [7] | [8] | [9] | [10] | [11] | [17] | [12] | [13] | [14] | [15]

CCN(CC)C(=O)c1ccc(O)c(OC)c1
inactive: [1] | [2] | [3] | [4] | [5] | [6] | [7] | [8] | [9] | [10] | [11] | [17] | [12] | [13] | [14] | [15] | [16]

O=C1NCC2(CCN(CCc3ccccc3)CC2)O1
inactive: [2] | [3] | [4] | [6] | [20] | [7] | [8] | [9] | [10] | [11] | [17] | [12] | [13] | [14] | [15]

O=C(O)CCc1nc(-c2ccccc2)c(-c2ccccc2)o1
inactive: [7] | [8] | [18] | [9] | [10] | [11] | [17] | [12] | [13] | [14] | [15] | [16]

CC1(C)CCC2=C(O1)c1ccccc1C(=O)C2=O
inactive: [8] | [10] | [17] | [12] | [13] | [15]
active: [1] 3.98 µM | [2] 10 µM | [3] 11.2 µM | [4] 12.6 µM | [5] 7.08 µM | [6] 12.6 µM | [18] 25.1 µM

Clc1ccc(Cn2c(CN3CCCC3)nc3ccccc32)cc1
inactive: [8] | [9] | [10] | [11] | [17] | [12] | [13] | [14] | [15]
active: [1] 10 µM | [2] 11.2 µM | [5] 5.62 µM | [6] 11.2 µM

COc1ccc(Cc2nccc3cc(OC)c(OC)cc23)cc1OC
inactive: [9] | [10] | [11] | [17] | [12] | [13] | [15] | [16]

C[N+](C)(C)CC(=O)O
inactive: [9] | [10] | [11] | [17] | [12] | [13] | [14] | [15]

CC(C)OC(=O)C(C)(C)Oc1ccc(C(=O)c2ccc(Cl)cc2)cc1
inactive: [8] | [9] | [10] | [17] | [12] | [13] | [15]

CC(=O)O[C@]1(C(C)=O)CC[C@H]2[C@@H]3C=C(Cl)C4=CC(=O)[C@@H]5C[C@@H]5[C@]4(C)[C@H]3CC[C@@]21C
inactive: [9] | [10] | [11] | [17] | [12] | [13] | [14] | [15] | [16]
